Results on 45 molecules are retold here after PubChem BioAssay (EPA / NIEHS).

For assay [1], the target named is human Matrix Metalloproteinase-9 (MMP9), MMP9 (gene 4318) (UniProt P14780). The experiment in a line: NVS_ENZ_hMMP9: NovaScreen (NVS) Enzymatic Assay for human Matrix Metalloproteinase-9 (MMP9) (AID 2283190).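 Note: cell-free recombinant MMP9 protease activity read by fluorescent substrate signal; active means inhibition seen as loss of fluorescence signal versus DMSO.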 The procedure, abridged: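 Screening concentration 25 uM, duplicate wells, then dose series for confirmation. Cell-free enzymatic reaction measured by fluorescence intensity 1 h post-dosing; decreased signal versus DMSO taken as activity.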
Chain of human Matrix Metalloproteinase-9 (MMP9), MMP9 (gene 4318) (P14780 whole entry, looked up): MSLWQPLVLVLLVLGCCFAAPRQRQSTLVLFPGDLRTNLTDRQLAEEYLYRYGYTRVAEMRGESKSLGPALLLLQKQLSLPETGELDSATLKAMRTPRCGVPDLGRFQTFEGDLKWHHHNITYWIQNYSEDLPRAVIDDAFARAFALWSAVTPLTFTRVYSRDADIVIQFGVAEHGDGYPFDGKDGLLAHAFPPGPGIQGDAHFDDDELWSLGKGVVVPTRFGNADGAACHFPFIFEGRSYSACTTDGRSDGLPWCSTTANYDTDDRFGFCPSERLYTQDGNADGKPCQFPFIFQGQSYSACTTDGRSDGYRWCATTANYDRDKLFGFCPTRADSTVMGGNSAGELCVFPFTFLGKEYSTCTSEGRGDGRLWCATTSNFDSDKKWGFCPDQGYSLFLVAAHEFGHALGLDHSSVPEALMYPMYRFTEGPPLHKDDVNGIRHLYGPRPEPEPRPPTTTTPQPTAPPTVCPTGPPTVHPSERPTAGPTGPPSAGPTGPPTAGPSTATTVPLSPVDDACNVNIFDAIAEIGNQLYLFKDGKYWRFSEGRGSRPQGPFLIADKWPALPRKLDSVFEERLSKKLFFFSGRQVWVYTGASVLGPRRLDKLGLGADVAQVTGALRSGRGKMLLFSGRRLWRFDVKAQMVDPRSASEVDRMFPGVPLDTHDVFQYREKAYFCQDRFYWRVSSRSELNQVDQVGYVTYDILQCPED

Assay [2] has as its target human p21 Activated Kinase 4 (PAK4), PAK4 (gene 10298) (UniProt O96013). As to the kind of experiment: NVS_ENZ_hPAK4: NovaScreen (NVS) Enzymatic Assay for human p21 Activated Kinase 4 (PAK4) (AID 2283189). The procedure, abridged: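 Cell-free recombinant human PAK4 activity assay; fluorescent substrate and product separated by electrophoretic mobility shift, read 1 h after dosing. Initially tested in duplicate at 25 uM, relative to DMSO baseline.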

In assay [3] the target is cAMP-dependent protein kinase catalytic subunit alpha (Homo sapiens) (UniProt P17612). The experiment in a line: NVS_ENZ_hPKA: NovaScreen (NVS) Enzymatic Assay for human Protein Kinase A (PKA) (AID 2283192). As to the method: (§1) NVS_ENZ_hPKA is a biochemical, single-readout assay that uses extracted gene-proteins in a cell-free assay. Measurements were taken 1 hour after chemical dosing in a 384-well plate.NVS_ENZ_hPKA is one of one assay component(s) measured or calculated from the NVS_ENZ_hPKA assay. It is designed to make measurements of enzyme activity, a form of enzyme reporter, as detected with fluorescence intensity signals by Fluorescence and electrophoretic mobility shift technology.Data from the assay component NVS_ENZ_hPKA was analyzed into 1 assay endpoint. This assay endpoint, NVS_ENZ_hPKA, was analyzed in the positive analysis fitting direction relative to DMSO as the negative control and baseline of activity. Using a type of enzyme reporter, loss-of-signal activity can be used to understand changes in the enzymatic activity as they relate to the gene PRKACA. Furthermore, this assay endpoint can be referred to as a primary readout, because this assay has produced multiple assay endpoints where this one serves a enzymatic activity function. To generalize the intended target to other relatable targets, this assay endpoint is annotated to the kinase intended target family, where the subfamily is serine/threonine kinase.
(§2) Binding assays used specific radioligands (tritiated, iodinated) with non-radioactive competitive displacement ligands in agonist or antagonist protocols (as indicated) and various reference compounds and inhibitors to titrate specific binding to receptors and transporters. Most enzyme assays (CYPs, kinases, phosphatases, proteases, HDACs) used recombinant protein and specific substrates (fluorescence mostly, some colorimetric and radioactive) and inhibitors, followed by a biochemical separation of substrate and product. All assays for the biochemical HTS were initially run in duplicate at a single concentration (10 uM for CYP450 assays and 25 uM for all others). Assay-chemical combinations meeting a pre-defined threshold (e.g., 30% inhibition and other criteria defined below) were then run in singleton concentration-response format with maximum concentration of 20 uM for CYPs and 50 uM for all others. Each assay was run with positive and negative controls, and concurrent controls on every plate. The follow-up (secondary) screen tested active chemical-pairs in concentration series, as well as a few additional assays not tested in the primary screen, some selected negative inactives, and several cases re-run in the concentration series for confirmatory purposes.

For assay [4], the target named is human Phosphodiesterase 5 (PDE5), PDE5A (gene 8654) (UniProt O76074). The experiment in a line: NVS_ENZ_hPDE5: NovaScreen (NVS) Enzymatic Assay for human Phosphodiesterase 5 (PDE5) (AID 2283194). The protocol: as §1, with “NVS_ENZ_hPDE5” for “NVS_ENZ_hPKA”, “plate.NVS_ENZ_hPDE5” for “plate.NVS_ENZ_hPKA”, “NVS_ENZ_hPDE5,” for “NVS_ENZ_hPKA,”, “PDE5A.” for “PRKACA.”, “esterase” for “kinase”, “phosphodiesterase.” for “serine/threonine kinase.”
as §2, with “Assay-chemical combinations meeting a pre-defined threshold (e.g., 30% inhibition and other criteria defined below) were then run in singleton concentration-response format with maximum concentration of 20 uM for CYPs and 50 uM for all others.” left out

In assay [5] the target is human Protein Tyrosine Phosphatase Non-receptor Type 1 (PTPN1), PTPN1 (gene 5770) (UniProt P18031). As to the kind of experiment: NVS_ENZ_hPTPN1: NovaScreen (NVS) Enzymatic Assay for human Protein Tyrosine Phosphatase Non-receptor Type 1 (PTPN1) (AID 2283201). An outline of the steps: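 Cell-free fluorogenic-substrate activity assay on recombinant enzyme, read 1.33 h after dosing by fluorescence and electrophoretic mobility shift; loss of signal vs DMSO baseline. Primary screen in duplicate at 25 uM, hits then run in concentration-response up to 50 uM.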
Chain of human Protein Tyrosine Phosphatase Non-receptor Type 1 (PTPN1), PTPN1 (gene 5770) (P18031 whole entry, looked up): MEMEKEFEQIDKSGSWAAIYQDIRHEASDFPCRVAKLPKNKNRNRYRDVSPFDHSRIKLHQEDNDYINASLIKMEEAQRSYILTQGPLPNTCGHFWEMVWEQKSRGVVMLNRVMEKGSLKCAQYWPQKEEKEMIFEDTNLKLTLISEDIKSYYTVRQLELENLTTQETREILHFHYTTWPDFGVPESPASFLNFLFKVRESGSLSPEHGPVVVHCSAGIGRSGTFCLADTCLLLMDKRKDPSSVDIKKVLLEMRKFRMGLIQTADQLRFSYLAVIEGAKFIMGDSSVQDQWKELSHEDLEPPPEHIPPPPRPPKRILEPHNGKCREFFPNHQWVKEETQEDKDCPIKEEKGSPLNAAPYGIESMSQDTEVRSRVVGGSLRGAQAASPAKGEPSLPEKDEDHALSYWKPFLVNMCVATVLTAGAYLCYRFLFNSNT

In assay [6] the target is human Phosphoinositide 3-kinase alpha (PI3Ka), PIK3CA (gene 5290) (UniProt P42336). The experiment in a line: NVS_ENZ_hPI3Ka: NovaScreen (NVS) Enzymatic Assay for human Phosphoinositide 3-kinase alpha (PI3Ka) (AID 2283196). The procedure, abridged: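 Duplicate single-point screen (25 uM), then singleton dose-response (max 50 uM) for compounds meeting the threshold. Cell-free kinase reaction, 1 h; fluorescent mobility-shift readout.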
Chain of human Phosphoinositide 3-kinase alpha (PI3Ka), PIK3CA (gene 5290) (P42336 whole entry, looked up): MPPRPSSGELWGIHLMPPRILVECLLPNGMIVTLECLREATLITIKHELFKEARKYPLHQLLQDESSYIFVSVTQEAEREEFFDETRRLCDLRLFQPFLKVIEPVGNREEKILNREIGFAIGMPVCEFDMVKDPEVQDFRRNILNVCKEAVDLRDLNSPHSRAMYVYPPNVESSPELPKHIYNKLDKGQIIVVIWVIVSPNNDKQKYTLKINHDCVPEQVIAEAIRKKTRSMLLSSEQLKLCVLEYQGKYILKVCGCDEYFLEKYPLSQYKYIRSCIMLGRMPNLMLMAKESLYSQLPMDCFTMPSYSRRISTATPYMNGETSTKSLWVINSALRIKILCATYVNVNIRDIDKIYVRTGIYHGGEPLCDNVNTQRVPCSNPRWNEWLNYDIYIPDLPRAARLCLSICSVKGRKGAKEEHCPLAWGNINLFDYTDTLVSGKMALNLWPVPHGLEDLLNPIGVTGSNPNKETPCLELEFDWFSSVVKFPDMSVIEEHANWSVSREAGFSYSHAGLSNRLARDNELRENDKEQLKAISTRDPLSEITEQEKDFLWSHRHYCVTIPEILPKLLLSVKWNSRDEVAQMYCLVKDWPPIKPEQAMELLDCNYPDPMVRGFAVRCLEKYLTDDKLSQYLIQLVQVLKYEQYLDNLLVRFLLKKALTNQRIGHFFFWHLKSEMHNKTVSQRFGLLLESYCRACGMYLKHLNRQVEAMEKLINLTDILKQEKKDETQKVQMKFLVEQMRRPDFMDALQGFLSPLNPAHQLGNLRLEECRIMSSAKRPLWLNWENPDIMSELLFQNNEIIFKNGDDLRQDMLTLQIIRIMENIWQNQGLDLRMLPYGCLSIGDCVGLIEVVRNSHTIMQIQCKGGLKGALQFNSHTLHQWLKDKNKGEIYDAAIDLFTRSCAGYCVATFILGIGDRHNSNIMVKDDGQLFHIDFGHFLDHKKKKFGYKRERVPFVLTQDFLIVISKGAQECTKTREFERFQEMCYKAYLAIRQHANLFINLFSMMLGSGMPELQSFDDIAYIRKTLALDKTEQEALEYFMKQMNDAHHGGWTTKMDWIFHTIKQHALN

In assay [7] the target is human Phosphodiesterase 10 (PDE10), PDE10A (gene 10846) (UniProt Q9Y233). The experiment in a line: NVS_ENZ_hPDE10: NovaScreen (NVS) Enzymatic Assay for human Phosphodiesterase 10 (PDE10) (AID 2283195). The procedure, abridged: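 Recombinant human PDE10 with fluorescent substrate, 1 h, product separated by electrophoretic mobility shift. Loss of enzyme activity fitted against DMSO; initial screen 25 uM in duplicate, actives run to 50 uM maximum.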
Chain of human Phosphodiesterase 10 (PDE10), PDE10A (gene 10846) (Q9Y233 whole entry, looked up): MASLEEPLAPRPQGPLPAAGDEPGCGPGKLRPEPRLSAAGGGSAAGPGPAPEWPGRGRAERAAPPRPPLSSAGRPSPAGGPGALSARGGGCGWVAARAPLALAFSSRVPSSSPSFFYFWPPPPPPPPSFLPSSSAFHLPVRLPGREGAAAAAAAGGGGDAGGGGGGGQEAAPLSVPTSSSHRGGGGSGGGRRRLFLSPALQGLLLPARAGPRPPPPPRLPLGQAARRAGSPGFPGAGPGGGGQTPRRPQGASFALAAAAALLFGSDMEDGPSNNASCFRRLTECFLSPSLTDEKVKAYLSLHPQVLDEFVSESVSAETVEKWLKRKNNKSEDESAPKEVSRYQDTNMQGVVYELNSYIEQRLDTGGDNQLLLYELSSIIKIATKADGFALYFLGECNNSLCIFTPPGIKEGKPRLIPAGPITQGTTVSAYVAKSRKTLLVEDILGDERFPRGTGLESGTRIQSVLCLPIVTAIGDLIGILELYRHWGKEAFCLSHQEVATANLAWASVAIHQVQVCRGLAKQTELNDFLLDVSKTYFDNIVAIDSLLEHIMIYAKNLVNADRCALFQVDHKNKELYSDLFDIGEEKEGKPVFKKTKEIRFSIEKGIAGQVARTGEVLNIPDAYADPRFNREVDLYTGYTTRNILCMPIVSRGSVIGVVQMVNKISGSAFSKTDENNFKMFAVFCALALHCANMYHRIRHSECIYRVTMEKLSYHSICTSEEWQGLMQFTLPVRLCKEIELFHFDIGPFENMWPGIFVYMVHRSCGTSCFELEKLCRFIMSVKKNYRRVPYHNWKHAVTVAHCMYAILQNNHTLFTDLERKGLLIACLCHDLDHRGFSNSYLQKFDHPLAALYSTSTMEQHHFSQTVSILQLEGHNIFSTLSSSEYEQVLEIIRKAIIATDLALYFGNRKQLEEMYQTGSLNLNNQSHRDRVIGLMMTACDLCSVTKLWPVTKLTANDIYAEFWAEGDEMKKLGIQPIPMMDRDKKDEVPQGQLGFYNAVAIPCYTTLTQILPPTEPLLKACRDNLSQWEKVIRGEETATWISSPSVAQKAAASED

For assay [8], the target named is Serine/threonine-protein phosphatase PP1-alpha catalytic subunit (Homo sapiens) (UniProt P62136). As to the kind of experiment: NVS_ENZ_hPPP1CA: NovaScreen (NVS) Enzymatic Assay for human Protein Phosphatase 1 Aatalytic subunit Alpha (PPP1CA) (AID 2283200). An outline of the steps: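 Recombinant enzyme activity read by fluorescence with electrophoretic mobility shift separating substrate from product, 1.33 h after dosing; loss of signal vs DMSO baseline. Primary screen in duplicate at 25 uM; actives retested in concentration-response up to 50 uM.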
Chain of Serine/threonine-protein phosphatase PP1-alpha catalytic subunit (Homo sapiens) (P62136 whole entry, looked up): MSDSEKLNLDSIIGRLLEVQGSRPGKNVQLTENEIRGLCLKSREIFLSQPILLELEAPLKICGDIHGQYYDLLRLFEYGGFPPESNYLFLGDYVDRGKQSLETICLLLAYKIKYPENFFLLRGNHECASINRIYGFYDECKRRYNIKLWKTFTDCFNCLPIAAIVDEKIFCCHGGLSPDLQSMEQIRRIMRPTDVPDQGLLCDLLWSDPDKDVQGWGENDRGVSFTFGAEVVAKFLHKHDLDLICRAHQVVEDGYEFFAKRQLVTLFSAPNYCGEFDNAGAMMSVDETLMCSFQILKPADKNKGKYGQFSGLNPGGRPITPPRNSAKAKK

Assay [9] addresses human Phosphodiesterase 4A1 (PDE4A1), PDE4A (gene 5141) (UniProt P27815). As to the kind of experiment: NVS_ENZ_hPDE4A1: NovaScreen (NVS) Enzymatic Assay for human Phosphodiesterase 4A1 (PDE4A1) (AID 2283191). As to the method: as §1, with “NVS_ENZ_hPDE4A1” for “NVS_ENZ_hPKA”, “plate.NVS_ENZ_hPDE4A1” for “plate.NVS_ENZ_hPKA”, “NVS_ENZ_hPDE4A1,” for “NVS_ENZ_hPKA,”, “PDE4A.” for “PRKACA.”, “esterase” for “kinase”, “phosphodiesterase. […]” for “serine/threonine kinase.”

Assay [10] deals with human Protein Phosphatase, Mg2+/Mn2+ Dependent 1A (PPM1A), PPM1A (gene 5494) (UniProt P35813). As to the kind of experiment: NVS_ENZ_hPPM1A: NovaScreen (NVS) Enzymatic Assay for human Protein Phosphatase, Mg2+/Mn2+ Dependent 1A (PPM1A) (AID 2283198). An outline of the steps: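 Cell-free recombinant PPM1A phosphatase assay with fluorescent substrate, read 1 h after dosing by electrophoretic mobility shift. Chemicals screened in duplicate at 25 uM, then in concentration-response up to 50 uM; loss of activity versus DMSO.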

“And” between values parts separate entries of the source, which are not always exact repeats. Equal entries are not always repeated. Inconclusive results are not listed. The source made the active and inactive calls. Rule for the calls: active = hit-call score of the fitted dose curve at least 0.9, where 1 is the maximum; inconclusive = response in the unintended direction; inactive = score below 0.9.

Chain of human p21 Activated Kinase 4 (PAK4), PAK4 (gene 10298) (O96013 whole entry, looked up): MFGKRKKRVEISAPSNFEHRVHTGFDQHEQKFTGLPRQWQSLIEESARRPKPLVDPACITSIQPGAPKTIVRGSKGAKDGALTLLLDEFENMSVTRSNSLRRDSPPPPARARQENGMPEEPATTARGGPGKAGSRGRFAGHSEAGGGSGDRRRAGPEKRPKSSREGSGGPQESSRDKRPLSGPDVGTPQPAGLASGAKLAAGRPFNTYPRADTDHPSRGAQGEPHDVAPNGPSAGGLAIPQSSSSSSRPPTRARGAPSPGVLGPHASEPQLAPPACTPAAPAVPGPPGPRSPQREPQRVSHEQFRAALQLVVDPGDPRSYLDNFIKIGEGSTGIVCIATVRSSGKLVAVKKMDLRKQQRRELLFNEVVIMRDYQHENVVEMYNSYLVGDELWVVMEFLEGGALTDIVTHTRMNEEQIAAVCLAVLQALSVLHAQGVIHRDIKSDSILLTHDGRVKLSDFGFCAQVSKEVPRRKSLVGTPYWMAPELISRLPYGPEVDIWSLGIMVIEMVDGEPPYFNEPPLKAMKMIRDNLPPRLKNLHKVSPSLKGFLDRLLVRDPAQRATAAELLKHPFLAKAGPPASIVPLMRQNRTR
Chain of human Phosphodiesterase 4A1 (PDE4A1), PDE4A (gene 5141) (P27815 whole entry, looked up): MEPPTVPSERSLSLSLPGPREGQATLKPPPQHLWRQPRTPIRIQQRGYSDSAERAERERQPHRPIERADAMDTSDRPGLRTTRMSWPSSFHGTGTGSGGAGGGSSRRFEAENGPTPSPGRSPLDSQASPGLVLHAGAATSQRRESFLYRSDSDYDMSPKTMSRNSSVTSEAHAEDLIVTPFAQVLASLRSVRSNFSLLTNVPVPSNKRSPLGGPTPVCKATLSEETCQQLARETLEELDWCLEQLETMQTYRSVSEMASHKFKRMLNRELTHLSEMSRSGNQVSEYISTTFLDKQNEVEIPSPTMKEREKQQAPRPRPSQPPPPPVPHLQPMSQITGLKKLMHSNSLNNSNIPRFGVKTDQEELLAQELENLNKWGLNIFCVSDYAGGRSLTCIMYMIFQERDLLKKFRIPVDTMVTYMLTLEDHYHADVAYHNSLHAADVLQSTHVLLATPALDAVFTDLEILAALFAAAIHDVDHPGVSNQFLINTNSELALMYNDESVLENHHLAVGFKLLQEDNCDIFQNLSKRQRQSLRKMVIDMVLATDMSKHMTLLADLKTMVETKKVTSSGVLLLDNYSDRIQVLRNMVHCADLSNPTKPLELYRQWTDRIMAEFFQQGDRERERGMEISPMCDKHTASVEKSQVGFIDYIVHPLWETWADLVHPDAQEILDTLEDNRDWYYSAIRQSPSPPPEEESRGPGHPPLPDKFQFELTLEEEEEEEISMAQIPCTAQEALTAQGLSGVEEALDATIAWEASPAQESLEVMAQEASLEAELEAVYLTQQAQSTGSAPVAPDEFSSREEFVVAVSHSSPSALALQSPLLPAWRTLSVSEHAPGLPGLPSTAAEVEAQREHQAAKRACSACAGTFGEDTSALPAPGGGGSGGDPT

As usually defined, the AC50 is the concentration at which the activity in the assay is half-maximal. Take `CC(C)(C#N)N=NC(C)(C)C#N`: the AC50 in assay [1] was 6.44 µM (active). In the case of `COc1nn(C(=O)NS(=O)(=O)c2ccccc2OC(F)(F)F)c(=O)n1C`, the AC50 in [2] was 17.4 µM (active). Turning to `N#Cc1cccnc1`, the call in assay [2], in assay [3] and in [5] was inactive. In assay [4], the AC50 is 40.8 µM (active).

With `CCCCCCCCCCCCOS(=O)(=O)O`, in [2], the result was inactive.

Regarding `Oc1c(Br)cc(Br)cc1Br`, in [1], the outcome was inactive. Turning to `CC(C)(C)c1cc([N+](=O)[O-])cc(C(C)(C)C)c1O`, in assay [1], the AC50 is 1.64 µM (active). Regarding `CCOC(=O)CCN(SN(C)C(=O)Oc1cccc2c1OC(C)(C)C2)C(C)C`, the AC50 in [1] is 3.66 µM (active). In assay [6], the result was inactive. Regarding `C[N+](C)(C)Cc1ccccc1`, the AC50 in [1] is 8.55 µM (active) and 5.15 µM (active).

Turning to `CC1(C)[C@H](C(=O)O[C@H](C#N)c2cccc(Oc3ccccc3)c2)[C@@H]1/C=C(\Cl)C(F)(F)F`, the AC50 in assay [1] was 7.08 µM (active). Further, the call in [4] and in assay [7] was inactive.

As to `CC(C)(c1ccccc1)c1cc(-n2nc3ccccc3n2)c(O)c(C(C)(C)c2ccccc2)c1`, the AC50 in [1] was 1.24 µM (active).

On to `O=c1oc2ccccc2c(O)c1C(CC(O)c1ccc(-c2ccc(Br)cc2)cc1)c1ccccc1` (stereo not given), for which the AC50 in assay [1] is 0.436 µM (active); in assay [6], 5.19 µM (active). Also, the result in assay [7] was inactive.

`CCCCCCCCCCCCc1cccc(S(=O)(=O)O)c1`: the AC50 in assay [3] was 29.9 µM (active); in [4], 14.7 µM (active); in assay [6], 7.17 µM (active); in assay [8], 35.3 µM (active); in assay [5], 14.8 µM (active). Consider `BrCCCCBr`, for which the AC50 is 15.3 µM (active) in [1] and 4.81 µM (active) in [7]. Take `OC[P+](CO)(CO)CO`: the AC50 in assay [1] is 1.27 µM (active) and 3.16 µM (active); in assay [7], 9.04 µM (active). Regarding `CN(C)C(=S)S`, the molecule was classed as inactive in assay [2] and in [3]. In the case of `O=C(N[C@H]1CN2CCC1CC2)c1ccc2c(c1)OCCO2`, the molecule was called inactive in assay [2], in assay [9], in assay [3], in assay [7] and in [10].

Consider `[Cl][Sn]([c]1ccccc1)([c]1ccccc1)[c]1ccccc1`, for which the molecule was called inactive in assay [1].

As for `Clc1cccc(Cl)c1Cl`, the molecule was called inactive in assay [2]. On to `CCCCN(CCCC)C(=S)[S-].CCCCN(CCCC)C(=S)[S-].[Ni+2]`, for which the AC50 in [1] is 12.5 µM (active). For the molecule `CC(C)O.CC(C)O.OCCN(CCO)CCO.OCCN(CCO)CCO.[Ti]`, the AC50 in assay [2] is 0.00229 µM (active); in assay [3], 0.00229 µM (active); in [5], 0.00438 µM (active). Take `C#CCOC(=O)/C=C(C)/C=C/CC(C)CCCC(C)C` (stereo not given): the AC50 in assay [1] was 7.1 µM (active). `CCOP(=O)(OCC)OC(=CCl)c1ccc(Cl)cc1Cl`: in assay [1], the AC50 was 22.8 µM (active).

Regarding `O=C1c2ccccc2C(=O)C1C(=O)C(c1ccccc1)c1ccc(Cl)cc1` (stereo not given), the AC50 in assay [6] was 16.8 µM (active). For the molecule `N#Cc1ccccc1Cl`, the call in assay [7] was inactive. With `O=C(O)C1(c2ccc3c(c2)OC[C@H](Cc2ccc(-c4ccccc4)cc2)[C@H]3O)CCCC1`, the molecule was called inactive in assay [6]. Consider `CCCCOP(=O)(CCCC)OCCCC`, for which the outcome in assay [7] was inactive.

For the molecule `CC1CC(=O)O1` (stereo not given), the molecule was classed as inactive in assay [7]. On to `C=CC(=O)NC(C)(C)CC(C)=O`, for which, in assay [6], the molecule was classed as inactive. Regarding `CC(C)(C)c1ccc(CCOc2ncnc3ccccc23)cc1`, the molecule was classed as inactive in assay [7]. Regarding `COC(=O)Nc1cccc(OC(=O)Nc2cccc(C)c2)c1`, the molecule was called inactive in [4]. Still for that read-out and setting: for `Oc1c(Cl)cc(Cl)cc1Cl` the value was “inactive”. On to `Nc1ccc(N)cc1`, for which, in [7], the half-maximal activity concentration (AC50) is 2.5 µM (active). As to `C=CCCl`, in [6], the molecule was called inactive. In the case of `CN(CCCC(O)c1cccnc1)N=O` (stereo not given), the AC50 in [7] was 35.5 µM (active). Consider `O=[N+]([O-])c1ccc(Nc2ccccc2)cc1`, for which the call in assay [7] and in assay [6] was inactive. With `CCC(C)(C#N)N=NC(C)(C#N)CC` (stereo not given), the call in assay [6] was inactive. On to `Cc1cc(C(C)(C)c2ccc(O)c(C)c2)ccc1O`, for which the concentration at half-maximal activity (AC50) in [6] is 5.25 µM (active). Consider `CC[N+](CC)(CC)CC`, for which, in assay [6], the molecule was called inactive. Consider `c1ccc2sc(SNC3CCCCC3)nc2c1`, for which, in assay [7], the molecule was called inactive. Take `COc1ccccc1N`: in assay [7], the result was inactive. Also, in assay [8], the AC50 is 14.8 µM (active). Turning to `Nc1c(Oc2ccccc2)cc(O)c2c1C(=O)c1ccccc1C2=O`, the AC50 in assay [6] is 3.26 µM (active). Regarding `Oc1ccc(Cc2ccc(O)cc2)cc1`, the outcome in assay [7] and in assay [6] was inactive. As to `CC(C)[N+](=O)[O-]`, the call in assay [7] and in assay [6] was inactive. On to `Nc1nc(N)nc(Cl)n1`, for which the molecule was classed as inactive in [6].

As for `CCOP(=O)(OCC)SCCSCC`, the outcome in assay [7] was inactive.
